# Compound activity as filed in PubChem BioAssay.
# 15-hLO-2 inh – blocks human 15-lipoxygenase 2 activity; AID 881; Potency, µM (doses to about 57.1 µM), for the others: at the highest dose activity change, negative = inhibition, usual class: inhibitors; purified 15hLO-2, xylenol orange hydroperoxide absorbance; 110,000 compounds, 0.56% hits; note: potency is the fitted concentration of half-maximal effect; nearly all actives have a fitted effect of over 60% in size
#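 Screening format was qHTS against 50 nM purified 15hLO-2 in Hepes pH 7.5 with detergent. Activity follows hydroperoxide formation from 45 uM arachidonic acid, measured as 573:405 nm absorbance ratio of the ferric-xylenol orange complex.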
# ALOX12 inhib – 12-hLO (ALOX12) enzyme inhibition | AID 1452 | P18054 | purified 12-hLO, xylenol orange hydroperoxide absorbance | Potency, µM (top dose mostly 57.1 µM), for inactives: at the highest dose activity change, negative = inhibition, usual class: inhibitors | 150,000 compounds, 0.12% hits; note: potency is the fitted concentration of half-maximal effect; nearly all actives have a fitted effect of over 55% in size
#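 Hydroperoxide formation by human 12-lipoxygenase from 40 uM arachidonic acid was followed colorimetrically via ferric-xylenol orange complex, using the 573/405 nm absorbance ratio. Enzyme concentration was 150 nM, with 30 min reaction at room temperature.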
# IMPase inh – membrane-permeable compound that blocks inositol monophosphatase. P97697. CHO-M1 cells, IP1 accumulation, HTRF TR-FRET ratio. inhibition (IP1 accumulation), % at 46.1 µM. 120,000 tested, under 10 active. AID 901; active = well fitted curve in the direction sought with a large enough effect in the signal ratio, not every such curve was filed as active; inconclusive = small, poorly fitted or top-dose-only effect, or a change in a side signal; inactive = no such curve, though single readings can be large or run the other way; the % refers to the signal ratio;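 note: cells stimulated with carbachol in lithium chloride buffer; plate controls were DMSO basal wells for no effect and reference inhibitor wells for full effect; higher means more IMPase inhibition seen as more IP1 and lower FRET ratio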
# Target sequence (P97697 whole entry, looked up): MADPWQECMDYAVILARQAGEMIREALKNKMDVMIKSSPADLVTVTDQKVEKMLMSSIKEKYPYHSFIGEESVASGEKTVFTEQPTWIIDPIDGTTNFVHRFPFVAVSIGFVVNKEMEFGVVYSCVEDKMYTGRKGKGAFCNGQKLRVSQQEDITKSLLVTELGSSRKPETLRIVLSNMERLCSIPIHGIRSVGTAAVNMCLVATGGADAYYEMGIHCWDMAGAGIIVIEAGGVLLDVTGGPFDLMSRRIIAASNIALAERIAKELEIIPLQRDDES
#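 Elevated IP1 in lysates lowers TR-FRET signal (665/620 ratio and 620 channel reported). Cells were CHO-M1, given carbachol (50 uM as added) plus 50mM LiCl, pH 7.4, 30 min, 37C; compounds titrated up to 46 uM; AC50 by Hill equation.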
# IMPase Li inh – IMPase inhibition in cells with lithium potentiation; CHO-M1 cells, IP1 TR-FRET (IP-One), carbachol + lithium; Potency, µM (series often up to 59.4 µM), for inactives: at the top dose activity, negative = IMPase inhibition, usual class: inhibitors; AID 1457; 210,000 compounds, 0.35% hits;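 note: IP1 builds up when IMPase is blocked and the TR-FRET signal falls; potency is the fitted concentration of half-maximal effect; plate controls were basal vehicle for no effect and high inhibitor control for full effect; nearly all actives have a fitted effect of over 50% in size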
#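 CHO cells stably expressing M1 receptor (2000/well) were cultured 16–30 h, then exposed to compounds with a small lithium addition for 30 min at 37C. IP1 was measured by TR-FRET competition; AC50 from Hill fits.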
# * marks the source's active call; other numbers are inactive results; ? = inconclusive; nt = no result shown; ! = not active in a repeat; [ ] = another dose, or the depositor's remark. The list is not random: actives were taken first. Their share in the collection is about 0.57%. Unless noted, calls come from the whole dose curve; as a rule, active = well fitted curve in the direction sought with a large enough effect; inconclusive = small, poorly fitted or top-dose-only effect, or another doubt; inactive = no such curve, though single readings can be large; an effect the other way counts as inactive or inconclusive. Unless noted, % is set by controls: 0 for no effect and ±100 for the full control effect.
SMILES,15-hLO-2 inh,ALOX12 inhib,IMPase inh,IMPase Li inh
O=c1cnc2cnc(OCc3ccccc3)nc2n1Cc1ccc(F)cc1,-21.8%,-22.4%,nt,16.8%
COc1c(CO)cc(CO)cc(CO)c1=O,nt,nt,nt,-10.7%
Cc1ccc(/C(O)=C2\C(=O)C(=O)N(c3cc(C)on3)C2c2cccc(Br)c2)cc1 (configuration not stated),31.9%,4.9%,-9.6,?
Cc1cccc(CN2CCN(CC(=O)O)C2=O)c1,3.1%,-14.8%,?,11.2µM*
C[C@@]12C=CC(=O)C=C1CC[C@@H]1C2=CC[C@]2(C)[C@@H]1CC[C@H]2C(=O)CN1CCN(c2cc(N3CCCC3)nc(N3CCCC3)n2)CC1,-9.2%,-12.1%,11.1,nt
COc1ccc(-c2cc([C@H](O)[C@@H]3CCCCN3)c3ccccc3n2)cc1,23.9%[11.4 µM],-4.7%[11.4 µM],nt,nt
COc1cc(OC)c2c(=O)c(-c3ccccc3)coc2c1,7.6%,3.6%,nt,1.4%
Cc1cc(N2C(=O)C(O)=C(C(=O)c3ccc(C)o3)C2c2cccs2)no1 (configuration not stated),15.5%[2.29 µM],13.4%,?,10µM*
COC(=O)[C@H](Cc1ccccc1)NC(=O)[C@H]1C[C@@H]1[C@H](NC(=O)OCc1ccccc1)c1ccccc1,10.1%,-1.1%,nt,9.3%
CC(C)(C)n1ncc2c(=O)n(CC(=O)NCCc3ccccc3)cnc21,nt,8.7%,12.4,-1.1%
COc1ccc(OC)c(-c2c3c([nH]c(=S)c2C#N)CCCC3)c1,nt,nt,nt,-8.2%
Cc1ccc(Sc2ccc(NC(=O)c3ccc(S(C)(=O)=O)cc3Cl)cc2)cc1,nt,4.2%,?,14.1µM*
Cc1ccc(S(=O)(=O)N(CC(=O)O)Cc2cccc(C)c2)cc1,nt,0.2%,nt,nt
NC(=O)c1cc[n+](CC2=C(C(=O)O)N3C(=O)[C@@H](NC(=O)[C@@H](c4ccccc4)S(=O)(=O)[O-])[C@H]3SC2)cc1,nt,nt,nt,5.6%
CC(Cc1n[nH]c(=S)o1)c1ccccc1 (configuration not stated),nt,nt,nt,5.9%
O=C(O)CSc1ccc2ccccc2n1,-4.2%,5.1%,?,7.08µM*
CCOc1ccc(C2C(C(=O)c3ccco3)=C(O)C(=O)N2Cc2cccnc2)cc1OC (configuration not stated),-6.8%,-13.5%,-16.9,11.2µM*
CCc1ccc(C2CC(=O)N3CN(c4ccccc4)CSC3=C2C#N)cc1 (configuration not stated),7.94µM*,?,-2.6,-3.9%[38.3 µM]
O=C(O)c1cc(-c2ccco2)nc2ccc(Br)cc12,2.0%,-7.4%,?,10µM*!
Cn1c(-c2ccc(C=O)s2)nc2c3ccccc3c3ccccc3c21,-1.9%,-5.9%,-8.3,12.6µM*
CC(C)OC(=O)[C@@H]1CC[C@H](C)[C@@H](CCC[C@@H]2CC=C[C@H](CC#N)O2)O1,nt,nt,nt,16.1%
Cc1ccc(S(=O)(=O)C(C#N)c2nc3ccccc3nc2N2CCCC2)cc1 (configuration not stated),?,28.2µM*,?,1.6%[38.3 µM]
COCCCN1C(=O)C(O)=C(C(=O)c2ccc(C)o2)C1c1cccc(Br)c1 (configuration not stated),52.9%,-6.7%,?,10µM*
CCOC(=O)C1=C(O)c2ccccc2C(=O)/C1=C\c1ccc(CC)cc1,10µM*,?,9.2,17.0%
Cc1ccccc1-c1n[nH]c(=S)o1,0.5%,7.8%,?,10µM*
SMILES,15-hLO-2 inh,ALOX12 inhib,IMPase inh,IMPase Li inh
COC(=O)C(C(=O)OC)[C@@H]1c2ccccc2[C@H]2C(=C[C@@H](C)[C@H]3C(=O)N(c4ccccc4)C(=O)[C@H]32)N1C(=O)OC,nt,-5.4%[11.4 µM],nt,1.5%
O=C(NC(=S)Nc1ccc2oc(-c3ccncc3)nc2c1)c1ccccc1F,nt,nt,nt,5.62µM*
CCOc1ccc(NS(=O)(=O)c2ccc(C)c(C(=O)O)c2)cc1,nt,-2.3%,nt,nt
Nc1nc(SCc2ccc([N+](=O)[O-])cc2)c2ncn([C@@H]3O[C@H](CO)[C@H](O)[C@H]3O)c2n1,nt,nt,nt,-17.6%
N#C/C(=C/c1ccc(N2CCCCCC2)o1)c1ccc(Cl)cc1,7.94µM*,?,13.1,19.9%[38.3 µM]
CN(C)c1ncc2nc(-c3ccc(Cl)cc3)c(=O)n(-c3ccccc3)c2n1,4.0%,nt,nt,2.82µM*
C[C@@H]1CC2(OC3C[C@@]4(C)C5=CC[C@H]6C(C)(C)C(O[C@@H]7OC[C@@H](O)[C@H](O)[C@H]7O)CC[C@@]67C[C@@]57CC[C@]4(C)C31)OC(O)C1(C)OC21 (some centres not stated),-15.3%,-2.4%,nt,3.8%
Cc1cccc(C2=NN(c3ccccc3)[C@H](CO)[C@H]2C)c1,?,-5.4%[0.00818 µM],nt,-18.4%
CN(C)c1ncc2nc(-c3cc(F)cc(F)c3)c(=O)n(Cc3cccs3)c2n1,5.8%,-4.4%,nt,5.62µM*
CCOc1ccc(C(=O)NC(=S)NC2CCCC2)cc1[N+](=O)[O-],nt,28.2µM*,nt,3.0%
Cc1cc(=O)oc2cc(OC(=O)CCN3C(=O)c4ccccc4C3=O)ccc12,2.8%,-10.5%,-20.7,8.91µM*
CCn1c(NC(=S)Nc2ccccc2)nc2ccccc21,25.1µM*,?,2.2,-15.6%[38.3 µM]
